# The full ranking holds about 8,300 sequences; the median of “log2 fold change of degron read counts, EGFP-low vs EGFP+ sorted cells (limma voom), compound-induced degradation” is about -1.1, and the highest 2% start at about 3.2. The list comes from a sample in which the highest values are over-represented; it also holds similar and randomly drawn sequences.
# B1: 46F_47S_49D_50Q_52G_53A_54A_55F_67L_, Q9UKT9 (peptide)
# chain: FSCDQCGAAFTQKGNLLRHIKL
# B2: 46F_47S_49D_50I_52G_53A_54Q_55F_67L_, Q9UKT9 (peptide)
# chain: FSCDICGAQFTQKGNLLRHIKL
# B3: 46L_47T_49P_50I_52G_53F_54N_55C_67L_, Q9UKT9 (peptide)
# chain: LTCPICGFNCTQKGNLLRHIKL
# B4: 46F_47S_49E_50I_52G_53H_54Y_55F_67L_, Q9UKT9 (peptide)
# chain: FSCEICGHYFTQKGNLLRHIKL
# B5: 46F_47L_49E_50I_52G_53H_54L_55F_67L_, Q9UKT9 (peptide)
# chain: FLCEICGHLFTQKGNLLRHIKL
# B6: 46F_47M_49E_50I_52G_53R_54D_55F_67L_, Q9UKT9 (peptide)
# chain: FMCEICGRDFTQKGNLLRHIKL
# B7: 46F_47Y_49N_50V_52G_53A_54N_55F_67L_, Q9UKT9 (peptide)
# chain: FYCNVCGANFTQKGNLLRHIKL
# B8: 46F_47W_49D_50V_52G_53A_54N_55F_67L_, Q9UKT9 (peptide)
# chain: FWCDVCGANFTQKGNLLRHIKL
# B9: 46F_47V_49D_50V_52G_53A_54N_55F_67L_, Q9UKT9 (peptide)
# chain: FVCDVCGANFTQKGNLLRHIKL
# B10: 46F_47E_49N_50V_52G_53A_54N_55F_67L_, Q9UKT9 (peptide)
# chain: FECNVCGANFTQKGNLLRHIKL
# B11: 46F_47F_49P_50V_52G_53A_54N_55F_67L_, Q9UKT9 (peptide)
# chain: FFCPVCGANFTQKGNLLRHIKL
# B12: 46F_47E_49D_50V_52G_53A_54N_55F_67L_, Q9UKT9 (peptide)
# chain: FECDVCGANFTQKGNLLRHIKL
# B13: 46F_47R_49P_50V_52G_53A_54N_55F_67L_, Q9UKT9 (peptide)
# chain: FRCPVCGANFTQKGNLLRHIKL
# B14: 46F_47I_49P_50V_52G_53A_54N_55F_67L_, Q9UKT9 (peptide)
# chain: FICPVCGANFTQKGNLLRHIKL
# B15: 46F_47W_49N_50V_52G_53A_54N_55F_67L_, Q9UKT9 (peptide)
# chain: FWCNVCGANFTQKGNLLRHIKL
# B16: 46F_47S_49E_50I_52G_53H_54W_55F_67L_, Q9UKT9 (peptide)
# chain: FSCEICGHWFTQKGNLLRHIKL
# B17: 46F_47R_49N_50I_52G_53A_54M_55F_67L_, Q9UKT9 (peptide)
# chain: FRCNICGAMFTQKGNLLRHIKL
# B18: 46F_47K_49P_50I_52G_53H_54G_55F_67L_, Q9UKT9 (peptide)
# chain: FKCPICGHGFTQKGNLLRHIKL
# B19: 46F_47Y_49P_50V_52G_53A_54K_55F_67L_, Q9UKT9 (peptide)
# chain: FYCPVCGAKFTQKGNLLRHIKL
# B20: 46F_47S_49E_50V_52G_53A_54H_55F_67L_, Q9UKT9 (peptide)
# chain: FSCEVCGAHFTQKGNLLRHIKL
# B21: 46F_47G_49E_50I_52G_53A_54M_55F_67L_, Q9UKT9 (peptide)
# chain: FGCEICGAMFTQKGNLLRHIKL
# B22: 46F_47C_49E_50I_52G_53A_54M_55F_67L_, Q9UKT9 (peptide)
# chain: FCCEICGAMFTQKGNLLRHIKL
# B23: 46F_47F_49E_50I_52G_53A_54M_55F_67L_, Q9UKT9 (peptide)
# chain: FFCEICGAMFTQKGNLLRHIKL
# B24: 46F_47N_49E_50I_52G_53A_54M_55F_67L_, Q9UKT9 (peptide)
# chain: FNCEICGAMFTQKGNLLRHIKL
# B25: 46F_47A_49E_50I_52G_53A_54M_55F_67L_, Q9UKT9 (peptide)
# chain: FACEICGAMFTQKGNLLRHIKL
# B26: 46F_47D_49E_50I_52G_53A_54M_55F_67L_, Q9UKT9 (peptide)
# chain: FDCEICGAMFTQKGNLLRHIKL
# B27: 46F_47M_49E_50I_52G_53A_54M_55F_67L_, Q9UKT9 (peptide)
# chain: FMCEICGAMFTQKGNLLRHIKL
# B28: 46F_47E_49E_50I_52G_53A_54M_55F_67L_, Q9UKT9 (peptide)
# chain: FECEICGAMFTQKGNLLRHIKL
# B29: 46F_47L_49E_50I_52G_53A_54M_55F_67L_, Q9UKT9 (peptide)
# chain: FLCEICGAMFTQKGNLLRHIKL
# B30: 46F_47W_49E_50I_52G_53A_54M_55F_67L_, Q9UKT9 (peptide)
# chain: FWCEICGAMFTQKGNLLRHIKL
# B31: 46F_47Q_49E_50I_52G_53A_54M_55F_67L_, Q9UKT9 (peptide)
# chain: FQCEICGAMFTQKGNLLRHIKL
# B32: 46F_47H_49E_50I_52G_53A_54M_55F_67L_, Q9UKT9 (peptide)
# chain: FHCEICGAMFTQKGNLLRHIKL
# Molecular target: T1, CRBN, Q96SW2
# T1 chain: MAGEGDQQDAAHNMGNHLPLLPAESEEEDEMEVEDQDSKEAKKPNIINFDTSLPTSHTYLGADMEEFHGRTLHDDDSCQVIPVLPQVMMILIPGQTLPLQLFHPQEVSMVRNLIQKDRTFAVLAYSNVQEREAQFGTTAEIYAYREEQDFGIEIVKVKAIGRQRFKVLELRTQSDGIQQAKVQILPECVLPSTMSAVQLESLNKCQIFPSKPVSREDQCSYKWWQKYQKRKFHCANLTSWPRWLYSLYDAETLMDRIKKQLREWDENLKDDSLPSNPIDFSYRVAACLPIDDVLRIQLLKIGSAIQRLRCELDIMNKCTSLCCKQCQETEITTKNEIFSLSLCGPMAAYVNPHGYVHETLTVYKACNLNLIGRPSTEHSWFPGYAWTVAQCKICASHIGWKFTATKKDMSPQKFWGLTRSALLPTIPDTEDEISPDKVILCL
# Experiment: log2 fold change of degron read counts, EGFP-low vs EGFP+ sorted cells (limma voom), compound-induced degradation; higher = more compound-induced degradation of the degron-EGFP fusion; degrons are variants of IKZF1/3 zinc finger 2; compound dose not given here
# Conditions: Jurkat, 18 h
# [1] = compound: compound 19 (5-tert-butyl-thalidomide)
# [2] = compound: compound 22 (5-morpholino-thalidomide)
# [3] = compound: compound 33 (diphenyl IMiD analogue)
# 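Also: pooled lentiviral library of zinc finger degron-EGFP fusions in mCherry-positive Jurkat cells, FACS-sorted after compound exposure, with degron abundance counted by next-generation sequencing.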
Sequence,log2 fold change of degron read counts [1],log2 fold change of degron read counts [2],log2 fold change of degron read counts [3],log2 fold change of degron read counts (compound: thalidomide)
B1,-0.624,-1.35,0.123,-2.08
B2,1.74,1.52,0.198,0.0774
B3,-0.006,2.04,2.24,2.86
B4,-2.13,-2.82,-2.44,-2.99
B5,-3.49,-2.55,-2.84,-2.4
B6,-4.1,-3.78,-2.1,-2.87
B7,0.97,2.35,0.921,-0.663
B8,1.91,3.89,0.9,-0.759
B9,-1.78,0.744,0.282,0.237
B10,-2.58,-1.81,0.845,0.642
B11,2.53,3.51,1.89,1.22
B12,-1.89,-2.52,0.03,-0.264
B13,-0.729,-0.0361,1.6,1.18
B14,-1.07,2.83,1.95,2.35
B15,1.2,3.53,1.36,-0.0957
B16,-2.92,-3.14,-2.71,-2.77

Sequence,log2 fold change of degron read counts [1],log2 fold change of degron read counts [2],log2 fold change of degron read counts [3],log2 fold change of degron read counts (compound: thalidomide)
B17,-1.41,-1.24,-0.539,-0.171
B18,-2.34,-2.29,-2.14,-1.69
B19,2.58,2.82,1.14,0.354
B20,2.19,0.401,0.505,0.0402
B21,3,2.34,1.39,0.523
B22,2.28,1.35,2.11,1.39
B23,3.34,3.12,1.91,0.537
B24,1.65,-0.456,-0.467,-0.552
B25,3.3,1.74,0.378,-0.0211
B26,0.132,-1.04,-0.408,0.217
B27,-0.964,-0.957,1.9,0.514
B28,-0.963,-1.94,0.392,1.16
B29,-0.288,-1.63,0.563,0.887
B30,3.33,3.63,2.34,0.517
B31,-0.0508,2.24,2.45,3.57
B32,2.38,1.87,1.06,-0.251
